Experimental data from PubChem BioAssay (NCI).
Compounds without any hit were thinned out: in the full panel of roughly 79,000, 15% have a hit. The source made the active and inactive calls. Rule as the data show it: active = growth inhibition above about 70%; inactive = the rest.

What was measured:
[1] = NCI Yeast Anticancer Drug Screen. Data for the wt2 strain (AID 169);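 also: 0% = growth of vehicle-treated yeast cultures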; conditions: S. cerevisiae wt2 strain growth inhibition, active compounds read high
How it was run: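 Inhibition of yeast growth was determined after compound treatment, normalised to controls receiving only vehicle.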

[2] = NCI Yeast Anticancer Drug Screen. Data for the mlh1 strain (AID 171);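 also: 0% = growth of vehicle-treated control cultures of the same strain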; conditions: S. cerevisiae mlh1 strain growth inhibition, active compounds read high
How it was run: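 Vehicle-normalised growth inhibition of a repair- or checkpoint-altered yeast strain following compound treatment.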

[3] = NCI Yeast Anticancer Drug Screen. Data for the sgs1 strain (AID 173);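 also: 0% = growth of vehicle-only control cultures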; conditions: S. cerevisiae sgs1 mutant, active compounds read high
How it was run: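 Screen format: yeast with repair or checkpoint alterations, compound exposure, growth read relative to vehicle.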

[4] = NCI Yeast Anticancer Drug Screen. Data for the mlh1 rad18 strain (AID 175); conditions: S. cerevisiae mlh1 rad18 strain growth inhibition, active compounds read high
How it was run: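 Vehicle-treated cultures served as the reference for growth inhibition in a yeast strain carrying DNA damage repair alterations exposed to each compound.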

[5] = NCI Yeast Anticancer Drug Screen. Data for the rad18 strain (AID 177); conditions: S. cerevisiae rad18 mutant growth inhibition, active compounds read high
How it was run: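 Test articles were incubated with altered yeast defective in DNA damage repair. Results are given as inhibition of growth versus vehicle.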

[6] = NCI Yeast Anticancer Drug Screen. Data for the rad52 strain (AID 147);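 also: 0% = growth of vehicle-treated control cultures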; conditions: S. cerevisiae rad52 mutant growth inhibition, active compounds read high
How it was run: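 Vehicle-treated cultures served as the reference for growth inhibition of compound-exposed yeast bearing a DNA repair mutation.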

[7] = NCI Yeast Anticancer Drug Screen. Data for the wt1 strain (AID 149);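 also: 0% = growth of vehicle-treated wt1 cultures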; conditions: S. cerevisiae wt1 strain (SPY 50644) growth inhibition, active compounds read high
How it was run: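 Readout: yeast growth inhibition, normalised to vehicle controls, in the wt1 strain exposed to test compounds.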

[8] = NCI Yeast Anticancer Drug Screen. Data for the rad50EPP+ strain (AID 151);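 also: 0% = growth of vehicle-treated control cultures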; conditions: S. cerevisiae rad50 mutant strain, active compounds read high
How it was run: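 In this screen, rad50EPP+ yeast were exposed to compounds. Growth inhibition was scored against vehicle-treated controls.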

[9] = NCI Yeast Anticancer Drug Screen. Data for the mgt1 strain (AID 153); conditions: S. cerevisiae mgt1 mutant growth inhibition, active compounds read high
How it was run: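 mgt1 strain exposed; growth vs vehicle control recorded as inhibition.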

[10] = NCI Yeast Anticancer Drug Screen. Data for the rad50 strain (AID 155);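 also: 0% = growth of vehicle-only cultures of the same strain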; conditions: S. cerevisiae rad50 strain growth inhibition, active compounds read high
How it was run: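 Compounds were tested on a yeast strain with an engineered DNA damage repair alteration; the reported value is growth inhibition normalised to vehicle treatment.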

[11] = NCI Yeast Anticancer Drug Screen. Data for the mec2-1 strain (AID 157); conditions: S. cerevisiae mec2-1 strain, active compounds read high
How it was run: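 Vehicle-treated cultures served as reference for growth inhibition of compound-exposed mec2-1 yeast.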

[12] = NCI Yeast Anticancer Drug Screen. Data for the rad14 strain (AID 159);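 also: 0% = growth of vehicle-treated control cultures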; conditions: S. cerevisiae rad14 strain growth inhibition, active compounds read high
How it was run: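 Compound-treated yeast with a defined DNA-repair lesion; growth inhibition normalised to vehicle-treated cultures.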

[13] = NCI Yeast Anticancer Drug Screen. Data for the sgs1 mgt1 strain (AID 161);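 also: 0% = growth of cultures given vehicle only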; conditions: S. cerevisiae sgs1 mgt1 strain, active compounds read high
How it was run: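 Read-out: growth inhibition vs vehicle controls. Cells: mutant yeast strain deficient in DNA damage repair.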

[14] = NCI Yeast Anticancer Drug Screen. Data for the CLN2oe strain (AID 163);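 also: 0% = growth of vehicle-only control cultures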; conditions: S. cerevisiae CLN2oe strain, active compounds read high
How it was run: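 Inhibition relative to vehicle-treated yeast is reported. Cells: strain with genetic alteration in cell-cycle control, grown with compound.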

[15] = NCI Yeast Anticancer Drug Screen. Data for the cln2 rad14 strain (AID 165);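 also: 0% = growth equal to vehicle treated cultures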; conditions: S. cerevisiae cln2 rad14 strain, active compounds read high
How it was run: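 Each compound was tested on cln2 rad14 yeast. Inhibition of growth was calculated against vehicle-exposed controls.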

[16] = NCI Yeast Anticancer Drug Screen. Data for the bub3 strain (AID 167); conditions: S. cerevisiae bub3 mutant strain, active compounds read high
How it was run: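 Growth of a checkpoint-deficient yeast mutant is measured after compound exposure. Values represent inhibition relative to vehicle.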

[17] = at 5.0 µM (retest, dose inferred, filed as 0.5)
[18] = at 50.0 µM (retest, dose inferred, filed as 5.0)

Measured: growth inhibition

c1ccc2c(c1)-c1nc3ccccc3cc1C2N1CCOCC1 (centres undefined)
inactive: [1]; at 1.2 µM -1% | [1]; at 3.7 µM 1% | [1]; at 11.0 µM 2% | [1]; at 33.0 µM 7% | [1]; at 100.0 µM 26% | [2]; at 1.2 µM 3% | [2]; at 3.7 µM 3% | [2]; at 11.0 µM 3% | [2]; at 33.0 µM -10% | [2]; at 100.0 µM 28% | [3]; at 1.2 µM 2% | [3]; at 3.7 µM 4% | [3]; at 11.0 µM 8% | [3]; at 33.0 µM 18% | [3]; at 100.0 µM 38% | [4]; [17] -1% | [4]; [18] 47% | [4]; at 50.0 µM 61.1% | [5]; at 1.2 µM 7% | [5]; at 3.7 µM 5% | [5]; at 11.0 µM 12% | [5]; at 33.0 µM 11% | [5]; at 100.0 µM 6%

O=[N+]([O-])c1cc2no[n+]([O-])c2cc1N1CCCCC1
inactive: [6]; at 1.2 µM 31% | [6]; at 3.7 µM 65% | [7]; at 1.2 µM -32% | [7]; at 3.7 µM 53% | [8]; at 1.2 µM 26% | [9]; at 1.2 µM 4% | [9]; at 3.7 µM 56% | [10]; at 1.2 µM 22% | [10]; at 3.7 µM 62% | [10]; [17] 24% | [11]; at 1.2 µM 28% | [11]; [17] 41% | [12]; at 1.2 µM -8% | [12]; at 3.7 µM 56% | [13]; [17] 1% | [13]; [18] -4% | [14]; at 1.2 µM 27% | [14]; at 3.7 µM 60% | [15]; [17] 0% | [15]; [18] -46% | [16]; at 1.2 µM -24% | [16]; at 3.7 µM -8% | [16]; [17] -2% | [16]; [18] -16% | [1]; at 1.2 µM 0% | [2]; at 1.2 µM 24% | [2]; at 3.7 µM 68% | [3]; at 1.2 µM 51% | [4]; [17] 51% | [5]; at 1.2 µM 31%
active: [6]; at 11.0 µM 98% | [6]; at 33.0 µM 96% | [6]; at 100.0 µM 95% | [7]; at 11.0 µM 99% | [7]; at 33.0 µM 98% | [7]; at 100.0 µM 97% | [8]; at 3.7 µM 83% | [8]; at 11.0 µM 98% | [8]; at 33.0 µM 99% | [8]; at 100.0 µM 98% | [9]; at 11.0 µM 98% | [9]; at 33.0 µM 98% | [9]; at 100.0 µM 98% | [10]; at 11.0 µM 93% | [10]; at 33.0 µM 96% | [10]; [18] 74% | [10]; at 50.0 µM 90% | [10]; at 100.0 µM 95% | [11]; at 3.7 µM 82% | [11]; at 11.0 µM 98% | [11]; at 33.0 µM 98% | [11]; [18] 93% | [11]; at 50.0 µM 92.8% | [11]; at 100.0 µM 97% | [12]; at 11.0 µM 99% | [12]; at 33.0 µM 99% | [12]; at 100.0 µM 98% | [13]; at 50.0 µM 92.4% | [14]; at 11.0 µM 96% | [14]; at 33.0 µM 97% | [14]; at 100.0 µM 97% | [15]; at 50.0 µM 90.7% | [16]; at 11.0 µM 71% | [16]; at 33.0 µM 96% | [16]; at 50.0 µM 91.3% | [16]; at 100.0 µM 96% | [1]; at 3.7 µM 74% | [1]; at 11.0 µM 99% | [1]; at 33.0 µM 99% | [1]; at 100.0 µM 98% | [2]; at 11.0 µM 98% | [2]; at 33.0 µM 99% | [2]; at 100.0 µM 100% | [3]; at 3.7 µM 72% | [3]; at 11.0 µM 98% | [3]; at 33.0 µM 99% | [3]; at 100.0 µM 98% | [4]; [18] 89% | [4]; at 50.0 µM 91.5% | [5]; at 3.7 µM 73% | [5]; at 11.0 µM 97% | [5]; at 33.0 µM 97% | [5]; at 100.0 µM 96%

CCC(C(=O)O)C1=C(c2ccccc2)CCc2ccccc21 (centres undefined)
active: [6]; at 11.0 µM 97% | [6]; at 33.0 µM 99% | [6]; at 100.0 µM 98% | [7]; at 11.0 µM 97% | [7]; at 33.0 µM 99% | [7]; at 100.0 µM 94% | [9]; at 11.0 µM 90% | [9]; at 33.0 µM 99% | [9]; at 100.0 µM 80% | [10]; at 11.0 µM 97% | [10]; at 33.0 µM 99% | [10]; [18] 98% | [10]; at 50.0 µM 99.5% | [10]; at 100.0 µM 91% | [11]; at 11.0 µM 95% | [11]; at 33.0 µM 99% | [11]; [18] 99% | [11]; at 50.0 µM 99.5% | [11]; at 100.0 µM 98% | [12]; at 11.0 µM 96% | [12]; at 33.0 µM 99% | [12]; at 100.0 µM 90% | [13]; [18] 99% | [13]; at 50.0 µM 99.5% | [14]; at 11.0 µM 96% | [14]; at 33.0 µM 99% | [14]; at 100.0 µM 92% | [15]; [18] 98% | [15]; at 50.0 µM 98.8% | [16]; at 11.0 µM 93% | [16]; at 33.0 µM 99% | [16]; [18] 97% | [16]; at 50.0 µM 99% | [16]; at 100.0 µM 94% | [1]; at 11.0 µM 96% | [1]; at 33.0 µM 98% | [1]; at 100.0 µM 99% | [2]; at 11.0 µM 96% | [2]; at 33.0 µM 99% | [2]; at 100.0 µM 93% | [3]; at 11.0 µM 97% | [3]; at 33.0 µM 99% | [3]; at 100.0 µM 99% | [4]; [18] 99% | [4]; at 50.0 µM 99.5% | [5]; at 11.0 µM 97% | [5]; at 33.0 µM 99% | [5]; at 100.0 µM 82%
inactive: [6]; at 1.2 µM 10% | [6]; at 3.7 µM 29% | [7]; at 1.2 µM 4% | [7]; at 3.7 µM 20% | [8]; at 1.2 µM 0% | [8]; at 3.7 µM 2% | [8]; at 11.0 µM 7% | [8]; at 33.0 µM 26% | [8]; at 100.0 µM 44% | [9]; at 1.2 µM 7% | [9]; at 3.7 µM 12% | [10]; at 1.2 µM 10% | [10]; at 3.7 µM 30% | [10]; [17] 23% | [11]; at 1.2 µM 9% | [11]; at 3.7 µM 28% | [11]; [17] 11% | [12]; at 1.2 µM 12% | [12]; at 3.7 µM 19% | [13]; [17] 6% | [14]; at 1.2 µM 14% | [14]; at 3.7 µM 23% | [15]; [17] 6% | [16]; at 1.2 µM 6% | [16]; at 3.7 µM 13% | [16]; [17] -2% | [1]; at 1.2 µM 6% | [1]; at 3.7 µM 14% | [2]; at 1.2 µM 9% | [2]; at 3.7 µM 20% | [3]; at 1.2 µM 7% | [3]; at 3.7 µM 24% | [4]; [17] 52% | [5]; at 1.2 µM 8% | [5]; at 3.7 µM 27%
